TRHR enhancer-1 = allosterically enhances the human TRH receptor. enhancement, % at 2 µM. AID 493056. actives 0.66% (n = 360,000). TRHR cells, fluo-8 calcium fluorescence, EC20 TRH enhancement. P34981; in the data active means enhancement above about 30%; further: 0% is about no effect
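Enhancer read-out: after compound pinning and an initial kinetic agonist-mode read, an EC20 of TRH (10 nM final) was injected and fluo-8 calcium signal (Ex 480/Em 530) followed at 1 s/cycle for 100 cycles in TRHR-expressing cells.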
TRHR agonist-1 = TRH receptor (human) agonism. P34981. TRHR cells, calcium flux fluo-8, FDSS agonist mode. activation, % at 2 µM. actives 0.18% (n = 360,000). AID 493084; in the data active means activation above about 30%; further: 0% is about no effect
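Read-out: compound-evoked intracellular calcium rise in TRHR cells, fluo-8 dye, kinetic FDSS fluorescence at 1 s/cycle following a 10-cycle baseline. Cells cultured overnight before dye loading (30 min–1.5 h, RT).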
D1 antag = antagonists of human D1 dopamine receptor; HEK293 TREx D1 cells, calcium flux, dopamine EC80; stronger effect = lower value; actives 3.2% (n = 360,000); P21728; activity change, negative = inhibition, % at 10 µM; AID 504652; in the data active means activity change below about -30%; further: on the % scale 0 is the no-effect control and ±100 the full control effect
Target sequence (P21728 whole entry, looked up): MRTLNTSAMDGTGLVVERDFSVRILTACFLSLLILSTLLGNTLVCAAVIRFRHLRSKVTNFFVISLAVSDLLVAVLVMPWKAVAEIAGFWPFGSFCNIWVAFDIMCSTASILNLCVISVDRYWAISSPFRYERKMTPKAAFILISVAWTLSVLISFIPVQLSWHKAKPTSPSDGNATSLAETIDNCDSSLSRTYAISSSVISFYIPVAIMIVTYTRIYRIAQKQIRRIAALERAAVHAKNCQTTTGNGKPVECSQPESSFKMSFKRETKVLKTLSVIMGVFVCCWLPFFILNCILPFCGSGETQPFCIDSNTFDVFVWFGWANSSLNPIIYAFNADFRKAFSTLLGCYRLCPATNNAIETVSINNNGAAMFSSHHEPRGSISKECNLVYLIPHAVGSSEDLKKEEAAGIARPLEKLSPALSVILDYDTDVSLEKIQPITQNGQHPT
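Antagonism measured as reduced calcium response to an EC80 dopamine addition following 180 s compound pre-read; cells were inducible HEK293 Trex D1 plated overnight at 30 C, read kinetically at 1 cycle/sec.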
D1 agonist = activates the human D1 dopamine receptor. activation, % at 2 µM. P21728. AID 504660. actives 1% (n = 360,000). HEK293 T-REx D1 cells, calcium flux, agonist mode; in the data active means activation above about 30%; further: 0% is about no effect
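Tetracycline-induced HEK293 TREx D1 cells, force-coupled to calcium signalling, were dye-loaded with a no-wash calcium kit. Compound was pin-added after a 10 s baseline. Fluorescence was read kinetically at 1 cycle/s for 180 s, with calcium rises flagged as agonism.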
D1 PAM = potentiators of human D1 dopamine receptor. P21728. potentiation, % at 10 µM. actives 0.036% (n = 360,000). HEK293 TREx D1 cells, calcium flux, dopamine EC20 potentiation; in the data active means potentiation above about 30%; further: 0% is about no effect
TRHR enhancer-2 = human TRH receptor allosteric enhancement confirmation; shares compounds with TRHR enhancer-1; TRH receptor cell assay, enhancer confirmation qHTS; activity change, negative = inhibition, % at 46.1 µM; 970 tested, under 10 active;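 further: compound effect scored on response to added TRH at EC20 of 10 nM; 0% is about no effect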
TRHR agonist-2 = confirmation of human TRH receptor agonists; Potency, µM (series often up to 46.1 µM), without a hit: top-dose activation, usual class: activators; shares compounds with TRHR enhancer-1; TRHR-expressing cells, agonist activation read-out; AID 493078; actives 8% (n = 970); further: potency means the concentration at half of the fitted maximal effect; 0% is about no effect; nearly all actives have a fitted effect of over 75% in size
* hit, by the source's call; ? = inconclusive; / = not tested or not shown. An excerpt weighted towards active compounds, which were near 4.7% of everything screened. Unless noted, the call rests on the fitted dose curve; in most records, active means well fitted curve in the direction sought with a large enough effect; inconclusive means small, poorly fitted or top-dose-only effect, or another doubt; inactive means no such curve, though single readings can be large; an effect the other way counts as inactive or inconclusive.

SMILES	TRHR enhancer-1	TRHR agonist-1	D1 antag	D1 agonist	D1 PAM	TRHR enhancer-2	TRHR agonist-2
COc1ccc(/C=C(/C(=O)c2cccs2)N2C=CC=CC2=C(C#N)C#N)cc1	-1	1	-24	1	-7	/	/
O=C(OCC(=O)N1CCCCC1)c1cc2ccccc2cc1O	-2	0	9	3	4	/	/
Cc1cccc(-n2ncc3c(N(C)C4CCCCC4)ncnc32)c1	49*	-1	-4	4	-2	-6	0%
NS(=O)(=O)c1ccc(NC(=S)NCc2ccc(F)cc2)cc1	-8	1	5	1	-1	/	/
COc1ccccc1NC(=O)Cn1c(=O)c(CNc2ccc(C)cc2)cc2cc3c(cc21)OCCO3	3	0	-16	4	4	/	/
COc1ccc(C)cc1S(=O)(=O)N1CCC2(CC1)OCCN2S(=O)(=O)c1cccs1	66*	0	-17	4	-4	?	2%
CC1CCCC(C)N1C(=O)CN1C(=O)NC2(CCOc3ccccc32)C1=O (stereo not given)	45*	0	-31*	5	-4	5	8%
N=C1/C(=C\c2coc3ccc(O)cc3c2=O)C(=O)N=C2SC=CN12	3	59*	-13	132*	-2	0	9.2µM*
COc1cccc(CN(C)C(=O)c2ccc(S(=O)(=O)Nc3ccccc3F)cc2)c1OC	48*	0	2	1	-6	-3	4%
CC(=O)NCCC1CCN(c2nc3nonc3nc2N(C)Cc2ccccc2)CC1	47*	0	10	2	-5	-4	0%
O=C(CSc1ccc(Br)cc1)N1CCN(C(=O)c2ccco2)CC1	60*	-1	-26	3	-5	-3	0%
Cc1ccc(CNc2ncnc3c2nnn3C)cc1	-5	0	/	1	2	/	/
CC(=O)c1cccc(NC(=O)c2ccc(OC3CSC3)cc2)c1	-5	1	-15	6	-3	/	/
CCc1ccc(C2=NN(C(=O)OC)C(O)(C(F)(F)F)C2)cc1 (stereo not given)	-2	0	0	2	-7	/	/
Cc1ccc(NC(=O)[C@@H]2CCC(=O)N2C2OC(=O)c3ccccc32)cc1Cl (stereo not given in full)	68*	0	5	-1	-5	-5	7%
CCOC(=O)Cn1c(=O)n(CC2CCCO2)c2nc(-c3cc(OC)ccc3OC)nc(C(N)=O)c21 (stereo not given)	3	-1	16	1	0	/	/
COCCn1c(SCC(=O)N2CC(=O)Nc3ccccc32)nc2ccccc21	7	45*	-8	0	6	-6	-1%
COc1ccc(CCNC(=O)C(=O)NCC(c2ccc3c(c2)OCO3)N2CCOCC2)cc1 (stereo not given)	-7	1	2	3	-6	/	/
CCc1ccc(N2C(=O)CC(c3ccc(F)cc3)C3=C2COC3=O)cc1 (stereo not given)	73*	0	-17	5	-5	-6	1%
COc1ccc(NC(=O)Nc2sc3nc4n(c(=O)c3c2C)CCC(C)CC4)cc1OC (stereo not given)	3	0	9	0	-3	/	/
O=C(NNC(=O)c1ccccc1Cl)c1csc(N2CCOCC2)n1	-4	0	14	5	-1	/	/
Nc1nonc1C(=O)NCCNCc1ccccc1OCc1ccccc1F	-6	0	-28	23	-9	/	/
COc1ccc(NC(=O)Cn2c(=O)nc(-c3ccccc3)c3ccccc32)cc1OC	1	0	-17	-1	0	/	/
O=C(CCn1c(=O)sc2ccccc21)Nc1ccon1	43*	0	23	-2	-5	-2	1%
C[N+](C)(C)CCOC(N)=O	4	29	2	9	-4	3	4%
SMILES	TRHR enhancer-1	TRHR agonist-1	D1 antag	D1 agonist	D1 PAM	TRHR enhancer-2	TRHR agonist-2
Cc1ncoc1C(=O)N1CCCC(CCC(=O)NCc2ccccc2F)C1 (stereo not given)	45*	0	6	0	-3	-7	1%
COc1ccc(OC)c(NC(=O)c2csnn2)c1	14	0	3	-1	3	/	/
Cn1nc(C(=O)Nc2nc3ccc(S(C)(=O)=O)cc3s2)ccc1=O	45*	0	/	1	2	-5	1%
COc1ccc(N)c2c1C(=O)c1ccccc1C2=O	5	-1	-2	3	4	/	/
COc1cccc(C(=O)NCC(c2ccc(N(C)C)cc2)N2CCc3ccccc32)c1 (stereo not given)	5	-1	-4	2	0	/	/
O=C(Nc1cccc(Cl)c1N1CCOCC1)c1ccc([N+](=O)[O-])o1	48*	0	5	-1	-5	8	4%
Cc1nc2ccc(C(=O)Nc3ccccc3Cl)cc2s1	51*	-1	-9	-1	-5	3	1%
Cn1nc(C(=O)NCc2ccc(F)cc2)cc1C(=O)NCc1ccc(F)cc1	46*	0	-15	6	-8	-7	1%
COc1ccc(Cn2ncc3c4sc(C)cc4n(C)c3c2=O)cc1F	5	-1	-13	0	5	/	/
COC(=O)Nc1ccc(Cc2ccncc2)cc1	-4	0	13	5	-4	/	/
CC1CC(C)CN(C(=O)COC(=O)c2ccc(Cl)nc2)C1 (stereo not given)	45*	1	-18	1	-5	-1	1%
Cc1nn(C)c(C)c1S(=O)(=O)N(CC(=O)N1CCN(c2ccccc2)CC1)c1ccc(C(C)C)cc1	-2	-1	5	-3	-2	/	/
CC(C)NC(=O)NC(=O)CSc1ncccn1	-2	0	7	-1	-1	/	/
COc1cc(/C=C/c2nc3ccccc3s2)cc(OC)c1O	4	32*	-19	10	-5	2	?
Cc1ccc(C(=O)OCC(=O)NNC(=O)c2cccs2)c(O)c1	-3	0	3	2	0	/	/
Cn1c(=O)c(C(=O)NNC(=O)c2cccc(Cl)c2)c(O)c2ccccc21	-1	0	0	2	-1	/	/
C/C(CC(=O)Nc1cccc(C(F)(F)F)c1)=N\NC(=O)Cc1ccccc1	58*	0	4	5	-11	2	1%

Screens from PubChem BioAssay.
